Screening results (PubChem)
This is a sample that favours compounds with a hit; in the whole collection about 0.84% have one here.
NR5A2 inv ag = inverse agonists of human LRH-1 (NR5A2); O00482; HEK293T StAR-luciferase reporter, LRH-1 transfected, 24 h; inhibition, % at 3.6 µM; 360,000 compounds, 0.13% hits;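 active = inhibition above the mean inhibition of all tested compounds plus 3 SD, cut at about 73% in these data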;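 note: 0% = DMSO wells and 100% = reporter-only cells lacking LRH-1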
NR2F2 inh = inhibitors of human COUP-TFII (NR2F2) | HEK293T NGFI-A luciferase reporter, luminescence | inhibition, % at 8.6 µM | 370,000 compounds, 0.7% hits | AID 686940;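 active = inhibition above a per-plate cutoff, mean inhibition of test wells between control levels plus 3 SD, cut at about 38% in these data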;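 note: cells cotransfected with COUP-TFII expression vector driving the NGFI-A reporter; 0% = median of COUP-TF2 test wells and 100% = reporter-only cells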
NCOA1 inh = inhibits human SRC1 coactivator; Q15788; HEK293 GAL4-SRC1 luciferase reporter, luminescence; inhibition, % at 3.6 µM; 360,000 compounds, 0.12% hits; AID 588354;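 active = inhibition above the campaign mean plus 3 SD, with each screening campaign given its own cutoff, cut at about 60% in these data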;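 note: 0% = DMSO treated cells and 100% = gossypol at 36 µM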
SRC2 inh = human SRC2 (NCOA2) inhibition; inhibition, % at 9 µM; AID 651957; HEK293 GAL4-SRC2 luciferase reporter, luminescence; 370,000 compounds, 0.17% hits;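 active = inhibition above the mean inhibition of all tested compounds plus 3 SD, set per campaign, cut at about 52% in these data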;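 note: 0% = DMSO treated cells and 100% = cells given Gossypol at 36 µM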
NCOA3 inh = human NCOA3 inhibition | 360,000 compounds, 0.17% hits | AID 588352 | Q9Y6Q9 | HEK293 GAL4-SRC3 luciferase reporter, luminescence | inhibition, % at 3.6 µM;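 active = inhibition above a per-campaign cutoff, the mean of all compounds plus 3 SD, cut at about 60% in these data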;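 note: 0% = DMSO-treated cells and 100% = gossypol-treated cells at 36 µM; higher means less SRC3-driven luciferase light from the GAL4 reporter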
Gal4-VP16 ctr = inhibits VP16 reporter, flagging COUP-TFII antagonist hits | shares compounds with NR2F2 inh | HEK293 Gal4-VP16 luciferase reporter, luminescence | inhibition, % at 8.5 µM | 2,500 compounds, 25% hits | AID 687007; in the data active = inhibition above about 13%
COUP-TFII conf = COUP-TFII (NR2F2) inhibition, confirmation assay; shares compounds with NR2F2 inh; HEK293 NGFI-A luciferase reporter, luminescence; inhibition, % at 8.5 µM; 2,500 compounds, 45% hits;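 active = mean inhibition over three repeats above a set limit taken from the earlier primary screen, cut at about 38% in these data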;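 note: 100% = cells given the luciferase reporter alone without the COUP-TF2 vector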
* hit, by the source's call.

CCN(c1cccc(C(F)(F)F)c1)S(=O)(=O)c1ccc2c(c1)CCN2C(C)=O was read as NR5A2 inv ag -1, NR2F2 inh 47*, NCOA1 inh 7, SRC2 inh 21, NCOA3 inh 6, Gal4-VP16 ctr 0 and COUP-TFII conf 3.
Screening C=CC(=O)NC1CCCCN(CCC)C1=O (centres undefined) returned NR2F2 inh 2 and SRC2 inh 11.
For COc1cc(NC(=O)c2cccc3c(-c4cccnc4)coc23)cc(OC)c1OC the results were NR5A2 inv ag 28, NR2F2 inh 52*, NCOA1 inh 35, SRC2 inh 29, NCOA3 inh 16, Gal4-VP16 ctr 7 and COUP-TFII conf 33.
For O=C(Nc1cccc(S(=O)(=O)Nc2ccccc2Cl)c1)c1ccc(Cl)nc1 the results were NR5A2 inv ag 41, NR2F2 inh 47*, NCOA1 inh 33, SRC2 inh 16, NCOA3 inh 43, Gal4-VP16 ctr 10 and COUP-TFII conf 40*.
Screening COc1ccc(-c2ccc3c(n2)CCCN3S(=O)(=O)c2ccccc2C)cc1 returned NR2F2 inh 18 and SRC2 inh -4.
For O=S1(=O)CC(N2CCCCC2)CN1Cc1cn(Cc2cccc(C(F)(F)F)c2)nn1 (centres undefined) the results were NR5A2 inv ag 3, NR2F2 inh 3 and SRC2 inh -31.
CC(C)(C)c1ccc(-c2noc(CCC(=O)NC3CC3)n2)cc1 was read as NR2F2 inh 56*, Gal4-VP16 ctr -47 and COUP-TFII conf 36.
For CC1(C)CC(=O)C=C(Nc2ccccc2NC(=O)c2cc(Cl)ccc2F)C1 the results were NR2F2 inh -2 and SRC2 inh -4.
CCOC(=O)N1CCN(C(=O)c2ccc3c(c2)N(CC)CCS3)CC1 was read as NR5A2 inv ag 14, NR2F2 inh -1, NCOA1 inh 2, SRC2 inh -6 and NCOA3 inh 1.
Screening COC(=O)[C@]12C[C@H](CC(=O)NCC3CCCCC3)C(=O)N(Cc3ccccc3)C1=C[C@H](C(C)C)O[C@@H]2C1CC1 returned NR2F2 inh -12 and SRC2 inh 5.
`COC(=O)N1C[C@@H]2Oc3nccnc3O[C@@H]2C[C@@H]1c1ccccc1Br` gave NR2F2 inh -7 and SRC2 inh 9.
For CC1CCC2C(=O)N(c3ccc(Cc4ccncc4)cc3)C(=O)C2C1 (centres undefined) the results were NR5A2 inv ag 31, NR2F2 inh 45*, NCOA1 inh -13, SRC2 inh 5, NCOA3 inh 21, Gal4-VP16 ctr 5 and COUP-TFII conf 37.
`CCN1/C(=C/c2cccc[n+]2C)Sc2ccc(OC)cc21` gave NR5A2 inv ag 38, NR2F2 inh 77*, NCOA1 inh 24, SRC2 inh 22, NCOA3 inh 30, Gal4-VP16 ctr -4 and COUP-TFII conf 46*.
Screening N#CCC(=O)Nc1ccc(C(=O)OCC(=O)C23CC4CC(CC(C4)C2)C3)cc1 returned NR5A2 inv ag 4, NR2F2 inh -6, NCOA1 inh 10, SRC2 inh 14 and NCOA3 inh -18.
CCc1ccc(CCNC(=O)OCCCN2CCC3(CCC(c4ccccc4)CC3)C2=O)cc1 (centres undefined) was read as NR2F2 inh 41*, SRC2 inh 34, Gal4-VP16 ctr -7 and COUP-TFII conf 7.
For Cc1nc(N2CCCCC2)[nH]c(=O)c1CN(C)N=O the results were NR5A2 inv ag 7, NR2F2 inh 0, NCOA1 inh 12, SRC2 inh 16 and NCOA3 inh 20.
Screening CN(C)S(=O)(=O)c1ccc(C(=O)Nc2nc(-c3cccs3)cs2)cc1 returned NR5A2 inv ag 22, NR2F2 inh 54*, NCOA1 inh 9, SRC2 inh 18, NCOA3 inh 25, Gal4-VP16 ctr -5 and COUP-TFII conf 26.
`CCOC(=O)c1ccc(NC(=O)c2ccc(CN3CCc4ccccc4C3)cc2)cc1` gave NR5A2 inv ag 34, NR2F2 inh 51*, NCOA1 inh 30, SRC2 inh 6, NCOA3 inh 23, Gal4-VP16 ctr -8 and COUP-TFII conf 54*.
For CCNC(=O)OCCC12CC3CC(CC(C3)C1)C2 the results were NR5A2 inv ag -6, NR2F2 inh -1, NCOA1 inh -8, SRC2 inh -22 and NCOA3 inh 11.
`CCCn1c(C)c(CC(=O)Nc2ccc(N(C)c3ccccn3)cc2)c2ccccc21` gave NR2F2 inh -7 and SRC2 inh 13.
CCCC(=O)N1CCC[C@]2(CC[C@@H](CCC#N)O2)C1 was read as NR2F2 inh 6 and SRC2 inh -18.
`CC(=O)C1=C(C)N(CC(C)C)C(=S)NC1c1ccc(Br)cc1` (centres undefined) gave NR2F2 inh -1 and SRC2 inh 12.
Screening CC(C)(C)c1ccc(C(=O)NC(=S)Nc2nc3c(s2)CCCC3)cc1 returned NR5A2 inv ag 11, NR2F2 inh 49*, NCOA1 inh 34, SRC2 inh 45, NCOA3 inh 38, Gal4-VP16 ctr -24 and COUP-TFII conf 37.
C/C=C/C(=O)Nc1cccc(C2=NOC3(C2)C[C@@H](C(N)=O)N(C(=O)/C(C)=C/C)C3)c1 (some centres undefined) was read as NR5A2 inv ag 4, NR2F2 inh 6, NCOA1 inh -14, SRC2 inh -5 and NCOA3 inh -1.
For S=C1NC2=C(CCCC2=C2SCCS2)C(c2ccccc2)N1 (centres undefined) the results were NR5A2 inv ag 11, NR2F2 inh 37*, NCOA1 inh -8, SRC2 inh 9, NCOA3 inh 12, Gal4-VP16 ctr -8 and COUP-TFII conf -5.
`COc1cccc(CN(C)C(=O)c2cc(COc3c(F)cccc3F)on2)c1` gave NR5A2 inv ag -5, NR2F2 inh 0, NCOA1 inh 4, SRC2 inh -8 and NCOA3 inh 7.
For COc1ccc(C(=O)Nc2ccc(C)cn2)c(OC)c1 the results were NR5A2 inv ag -31, NR2F2 inh 55*, NCOA1 inh -8, SRC2 inh 56*, NCOA3 inh 38, Gal4-VP16 ctr 14* and COUP-TFII conf 28.
For C#CCOCCOCCOCCNc1nc(N2CCN(C(=O)[C@H](CCCCN)n3cc([C@@H](N)CC(C)C)nn3)CC2)nc(N2CCN(C(=O)[C@H](Cc3cc4ccccc4[nH]3)n3cc([C@@H](N)CC(C)C)nn3)CC2)n1 the results were NR2F2 inh -26.
